Reference: PubChem BioAssay (Tox21)
Inconclusive results are not listed. Activity calls are given as the source filed them. Unless noted, calls come from the whole dose curve; as a rule, active = well fitted curve in the direction sought with a large enough effect in the repeat runs; inconclusive = weak or mixed curves; inactive = no such curve, though single readings can be large; an effect the other way counts as inactive or inconclusive.

Columns and labels:
[1] = qHTS RealTime-Glo MT Cell Viability Assay in HEK293 cells - 8 hour (AID 1224887); note: top concentration of the series differs between compounds; nearly all actives have a fitted effect of over 50% in size
Procedure, shortened: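 Measured as luminescence from the same continuously cultured HEK293 wells at successive time points (0, 8, 16, 24, 32, 40 h) after compound addition. Reagent present from seeding; dosing at 5 h; incubation 37 C.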

[2] = A CellTox Green Cytotoxicity Assay to monitor cytotoxicity in HEK293 cells - 16 hour (AID 1224888); note: nearly all actives have a fitted effect of over 35% in size
Procedure, shortened: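 Homogeneous no-lysis format: HEK293 cell suspension mixed with CellTox Green reagent, seeded, incubated 5 h at 37 C/5% CO2, then dosed by pintool with compound in DMSO.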

[3] = qHTS RealTime-Glo MT Cell Viability Assay in HepG2 cells - 0 hour (AID 1224889); note: nearly all actives have a fitted effect of over 50% in size
Procedure, shortened: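 qHTS, HepG2, 600 cells/well, RealTime-Glo (NanoLuc + prosubstrate) added with cells; 5 h preincubation; DMSO compound addition; 37 C; luminescence at 0/8/16/24/32/40 h.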

[4] = A CellTox Green Cytotoxicity Assay to monitor cytotoxicity in HepG2 cells - 8 hour (AID 1224890); note: nearly all actives have a fitted effect of over 45% in size
Procedure, shortened: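 Fluorescent DNA-binding dye, 600 HepG2 cells/well, 5 h preincubation then compound in DMSO; same plates read at 0–40 h, 37 C.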

[5] = qHTS assay to identify small molecule antagonists of the estrogen receptor alpha (ER-alpha) signaling pathway using the BG1 cell line in the presence of 0.1 nM 17-beta-estradiol - cell viability counter screen (AID 1259241); note: nearly all actives have a fitted effect of over 40% in size
Procedure, shortened: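 Cytotoxicity counter-screen: live-cell protease activity measured by fluorescence (30 min reagent step) in the same wells. Cells were VM7Luc4E2 with endogenous ER-alpha and ERE-driven luciferase, treated 22 hr at 37C alongside 0.1 nM 17beta-estradiol final.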

[6] = qHTS assay to identify small molecule antagonists of the androgen receptor (AR) signaling pathway using the MDA cell line in the presence of 0.5 nM R1881 - cell viability counter screen (AID 1259242); note: nearly all actives have a fitted effect of over 45% in size
Procedure, shortened: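 Human breast carcinoma MDA-kb2 cells, cultured without CO2, receive compounds alongside 0.5 nM (final) R1881 agonist. After 16 hr at 37C, viability is taken as live-cell protease signal.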

[7] = target: Androgen receptor (Homo sapiens) (UniProt P10275); assay: qHTS assay to identify small molecule antagonists of the androgen receptor (AR) signaling pathway using the MDA cell line in the presence of 0.5 nM R1881 (AID 1259243); note: nearly all actives have a fitted effect of over 50% in size
Procedure, shortened: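 Cells: MDA-kb2 (MMTV-luc). Stimulus: 0.5 nM R1881. Time: 16 hr, 37C, no CO2. Detection: ONE-Glo luminescence after 30 min at RT.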

[8] = target: Estrogen receptor (Homo sapiens) (UniProt P03372); assay: qHTS assay to identify small molecule antagonists of the estrogen receptor alpha (ER-alpha) signaling pathway using the BG1 cell line in the presence of 0.1 nM 17-beta-estradiol (AID 1259244); note: nearly all actives have a fitted effect of over 50% in size
Procedure, shortened: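 Seeding of stripped-serum-adapted VM7Luc4E2 cells, 24 h attachment, compound transfer, then 0.1 nM final 17beta-estradiol; after 22 h incubation, ONE-Glo reagent and luminescence reading.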

[9] = qHTS assay to identify small molecule HDAC inhibitors (AID 1259364);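 note: wild-type HCT-116 cells with endogenous class I/II HDAC activity; top concentration of the series differs between compounds; nearly all actives have a fitted effect of over 45% in size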
Procedure, shortened: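 After a 2 hr compound incubation (37C, 5% CO2), HCT-116 cells seeded at 1,500/well the day before received HDAC-Glo reagent; signal read as luminescence after 30 min at room temperature.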

[10] = qHTS assay to identify small molecule HDAC inhibitors - cell viability counter screen (AID 1259365)
Procedure, shortened: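 CellTiter-Glo luminescence (30 min, room temperature) reported viability after a 2 h compound exposure at 37 C. Cells: wild-type HCT-116, 1,500 per well, seeded the night before.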

[11] = qHTS assay to identify small molecule agonists of the sonic hedgehog signaling (Shh) pathway - cell viability counter screen (AID 1259366); note: nearly all actives have a fitted effect of over 50% in size
Procedure, shortened: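 Cytotoxicity counter screen: CellTiter-Fluor reagent added after 23 h compound exposure, then 1 h at 37C and fluorescence read. Cells were 3T3 Gli1-Luc, seeded 2,000 per well and dosed 4 h post-plating.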

[12] = qHTS assay to identify small molecule antagonists of the sonic hedgehog signaling (Shh) pathway - cell viability counter screen (AID 1259367); note: nearly all actives have a fitted effect of over 55% in size
Procedure, shortened: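 Cytotoxicity was assessed in parallel with Shh reporter activity by measuring live-cell protease fluorescence (CellTiter-Fluor) in NIH/3T3 cells stably carrying Gli1-Luc, treated with compound under conditioned medium stimulation for 23 hr plus 1 hr reagent incubation.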

[13] = qHTS assay to identify small molecule agonists of the sonic hedgehog signaling (Shh) pathway (AID 1259368; calls by dose curve;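 note: NIH/3T3-derived 3T3Gli1-Luc cells carrying a stable Gli1-driven firefly luciferase reporter; series mostly up to about 92 µM; nearly all actives have a fitted effect of over 15% in size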)
Procedure, shortened: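 Stable NIH/3T3 Gli1-Luc reporter clone; 24 hr cpd exposure after a 4 hr settling period; luminescence endpoint.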

[14] = qHTS assay to identify small molecule antagonists of the sonic hedgehog signaling (Shh) pathway (AID 1259369; calls by dose curve; note: nearly all actives have a fitted effect of over 45% in size)
Procedure, shortened: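 Gli1 transcriptional reporter (firefly Luc) in NIH/3T3 background, conditioned-medium activated. 24hr exposure, luminescence endpoint.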

[15] = target: Estrogen receptor beta (Homo sapiens) (UniProt Q92731); assay: qHTS assay to identify small molecule agonists of the estrogen receptor beta (ER-beta) signaling pathway (AID 1259377; active = well fitted activation curve with a large enough effect in the signal ratio in the repeat runs, not every such curve was filed as active; the % refers to the signal ratio)
Procedure, shortened: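 Ratiometric beta-lactamase FRET read-out came after 2 h substrate loading at room temperature. It followed 16 h compound treatment at 37C of GripTite HEK293T cells carrying a UAS-bla reporter, plated in 2% charcoal-stripped FBS medium.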

[16] = target: Estrogen receptor beta (Homo sapiens) (UniProt Q92731); assay: qHTS assay to identify small molecule antagonists of the estrogen receptor beta (ER-beta) signaling pathway (AID 1259378; active = well fitted inhibition curve with a large enough effect in the signal ratio in the repeat runs, not every such curve was filed as active; the % refers to the signal ratio)
Procedure, shortened: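 ER-beta-UAS-bla HEK293T (GripTite) cells in 2% charcoal-stripped FBS medium were preincubated 6 hr at 37C, dosed with compound, then stimulated with 1 nM E2 (final) for 16 hr; beta-lactamase reporter read by B/G FRET fluorescence after 2 hr substrate loading.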

[17] = qHTS assay to identify small molecule agonists of the androgen receptor (AR) signaling pathway in the presence of an antagonist - cell viability counter screen (AID 1259379);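 note: MDA-kb2 human breast cancer cells carrying an MMTV luciferase reporter; series mostly up to about 92 µM; nearly all actives have a fitted effect of over 25% in size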
Procedure, shortened: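 Counter screen for cell viability run in parallel with the AR agonist-mode luciferase assay. MDA-kb2 cells were co-treated with nilutamide (3.0uM final) and compounds, then incubated 16 hr at 37C, and CellTiter-Fluor fluorescence was measured.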

[18] = qHTS assay to identify small molecule agonists of the estrogen receptor beta (ER-beta) signaling pathway - cell viability counter screen (AID 1259380); note: nearly all actives have a fitted effect of over 30% in size
Procedure, shortened: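 In this qHTS counter screen, HEK293T cells carrying an ER-beta/UAS beta-lactamase reporter, grown in 2% charcoal-stripped FBS, received compound for 16 hr; ATP-based CellTiter-Glo luminescence was then read after 30 min at room temperature.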

[19] = target: Androgen receptor (Homo sapiens) (UniProt P10275); assay: qHTS assay to identify small molecule agonists of the androgen receptor (AR) signaling pathway in the presence of an antagonist (AID 1259381; calls by dose curve; note: nearly all actives have a fitted effect of over 15% in size)
Procedure, shortened: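 AR antagonist background: nilutamide 3.0uM final. Cell line: MDA-kb2, MMTV-driven luciferase, responsive to both AR and GR. Exposure 16hr, 37C, no CO2; ONE-Glo luminescence.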

[20] = qHTS assay to identify small molecule phospholipidosis (PLD) inducers (AID 1259344; active = well fitted curve in the direction sought with a large enough effect; an effect the other way counts as inactive or inconclusive)
Procedure, shortened: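 Cells (HepG2, 900 per well) attach for 4 h, receive LipidTOX Red and compound together, incubate 24 h at 37 C, are fixed 30 min with paraformaldehyde/Hoechst, then imaged at one site per well.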

Measured: Potency

Sequence of Estrogen receptor (Homo sapiens) (P03372 whole entry, looked up): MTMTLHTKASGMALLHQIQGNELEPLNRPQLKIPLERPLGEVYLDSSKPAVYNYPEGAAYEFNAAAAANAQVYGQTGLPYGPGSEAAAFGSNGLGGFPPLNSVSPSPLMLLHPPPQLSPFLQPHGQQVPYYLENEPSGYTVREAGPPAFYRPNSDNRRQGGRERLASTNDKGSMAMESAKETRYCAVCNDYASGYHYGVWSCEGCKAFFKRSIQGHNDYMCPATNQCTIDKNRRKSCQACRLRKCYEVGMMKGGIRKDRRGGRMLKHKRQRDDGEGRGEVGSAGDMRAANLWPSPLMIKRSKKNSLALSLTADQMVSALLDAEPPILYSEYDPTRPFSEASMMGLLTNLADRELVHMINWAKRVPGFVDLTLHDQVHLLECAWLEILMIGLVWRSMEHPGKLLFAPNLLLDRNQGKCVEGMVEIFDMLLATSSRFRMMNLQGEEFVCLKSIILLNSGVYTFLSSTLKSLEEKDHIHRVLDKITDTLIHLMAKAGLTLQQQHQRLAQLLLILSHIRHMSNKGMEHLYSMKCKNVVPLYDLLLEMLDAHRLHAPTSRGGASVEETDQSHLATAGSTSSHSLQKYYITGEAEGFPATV
Sequence of Estrogen receptor beta (Homo sapiens) (Q92731 whole entry, looked up): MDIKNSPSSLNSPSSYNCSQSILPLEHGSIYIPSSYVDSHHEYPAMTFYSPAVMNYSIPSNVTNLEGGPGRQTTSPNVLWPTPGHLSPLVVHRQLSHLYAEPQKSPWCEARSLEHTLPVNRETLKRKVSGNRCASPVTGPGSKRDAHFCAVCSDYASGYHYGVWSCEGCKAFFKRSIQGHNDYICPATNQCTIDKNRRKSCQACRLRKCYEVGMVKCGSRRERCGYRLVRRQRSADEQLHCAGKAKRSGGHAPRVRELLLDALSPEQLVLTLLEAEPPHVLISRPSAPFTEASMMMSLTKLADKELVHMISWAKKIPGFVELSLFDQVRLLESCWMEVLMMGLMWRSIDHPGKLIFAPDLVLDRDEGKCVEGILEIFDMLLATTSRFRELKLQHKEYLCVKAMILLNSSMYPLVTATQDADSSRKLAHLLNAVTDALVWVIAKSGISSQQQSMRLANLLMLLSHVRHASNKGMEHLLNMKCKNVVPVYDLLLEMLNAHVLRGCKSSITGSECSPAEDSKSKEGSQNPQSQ
Sequence of Androgen receptor (Homo sapiens) (P10275 whole entry, looked up): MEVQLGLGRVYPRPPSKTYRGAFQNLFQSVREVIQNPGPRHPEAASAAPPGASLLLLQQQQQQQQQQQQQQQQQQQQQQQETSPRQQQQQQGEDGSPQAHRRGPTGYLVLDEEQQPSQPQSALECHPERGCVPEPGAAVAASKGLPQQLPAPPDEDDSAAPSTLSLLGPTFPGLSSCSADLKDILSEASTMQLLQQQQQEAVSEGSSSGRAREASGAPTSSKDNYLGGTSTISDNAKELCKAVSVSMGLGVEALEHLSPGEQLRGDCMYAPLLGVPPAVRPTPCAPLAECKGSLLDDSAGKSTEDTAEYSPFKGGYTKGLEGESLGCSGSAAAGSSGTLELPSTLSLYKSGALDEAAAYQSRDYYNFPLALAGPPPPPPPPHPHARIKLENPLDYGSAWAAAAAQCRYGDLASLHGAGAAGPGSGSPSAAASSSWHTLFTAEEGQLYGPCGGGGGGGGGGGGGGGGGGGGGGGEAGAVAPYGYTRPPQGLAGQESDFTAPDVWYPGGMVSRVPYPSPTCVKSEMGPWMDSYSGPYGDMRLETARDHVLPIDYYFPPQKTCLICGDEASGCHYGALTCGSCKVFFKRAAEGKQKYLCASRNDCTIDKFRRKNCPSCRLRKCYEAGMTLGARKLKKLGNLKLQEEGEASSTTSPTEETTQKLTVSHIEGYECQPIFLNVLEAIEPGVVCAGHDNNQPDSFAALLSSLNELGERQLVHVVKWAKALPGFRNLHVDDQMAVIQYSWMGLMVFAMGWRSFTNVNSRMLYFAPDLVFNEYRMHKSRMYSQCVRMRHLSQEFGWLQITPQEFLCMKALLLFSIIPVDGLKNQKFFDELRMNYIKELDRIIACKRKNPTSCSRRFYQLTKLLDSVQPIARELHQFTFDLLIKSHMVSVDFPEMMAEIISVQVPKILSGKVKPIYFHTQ

COc1cc(OC)nc(O[C@H](C(=O)O)C(OC)(c2ccccc2)c2ccccc2)n1
not listed: [20]
inactive: all other assays above

COC(C)(OC)OC
not listed: [12] | [15] | [16] | [20]
inactive: all other assays above

O=C(O)[C@H](O)c1ccccc1
not listed: [7] | [15] | [16] | [19]
inactive: all other assays above

CC1(C)Oc2ccc(C#N)cc2[C@@H](N2CCCC2=O)[C@@H]1O
not listed: [7] | [11] | [16] | [19]
inactive: all other assays above

CO/N=C(/C(=O)N[C@@H]1C(=O)N2C(C(=O)[O-])=C(C[n+]3ccn4ncccc43)CS[C@H]12)c1nsc(N)n1
not listed: [7] | [14] | [17] | [19]
inactive: all other assays above

CC(C)COC(=O)c1ccccc1
not listed: [15] | [16] | [20]
inactive: all other assays above

N#CCC(=O)NN
not listed: [7] | [14] | [15] | [16] | [19]
inactive: all other assays above

CC(=O)O[C@H]1C[C@@H]2CC[C@@]1(C)C2(C)C
not listed: [8] | [14] | [20]
inactive: all other assays above

Cc1ccc(C(=O)O)cc1[N+](=O)[O-]
not listed: [20]
inactive: all other assays above

CC1=C(C(=O)O)N2C(=O)[C@@H](NC(=O)[C@H](N)c3ccccc3)[C@H]2SC1
not listed: [7] | [12] | [14] | [15] | [17] | [18] | [19]
inactive: all other assays above

CN(C)CCCCl
not listed: [7] | [14] | [15] | [16] | [19] | [20]
inactive: all other assays above

C=CCCCCCCCCC(=O)OCCCC
not listed: [7] | [14] | [19] | [20]
inactive: all other assays above

CCCCCCC1(C)CCC(=O)O1 (configuration not stated)
not listed: [7] | [15] | [16] | [19] | [20]
inactive: all other assays above

CCCCOC(=O)[C@H](C)O
not listed: [7] | [15] | [16] | [19] | [20]
inactive: all other assays above

CC(CO)(CO)CO
not listed: [7] | [14] | [16] | [19] | [20]
inactive: all other assays above

CC/C(C)=N\O[Si](C)(O/N=C(\C)CC)O/N=C(\C)CC
not listed: [7] | [15] | [16] | [17] | [19] | [20]
inactive: all other assays above

CC1(C)[C@H]2CC[C@](C)(C2)[C@H]1O
not listed: [7] | [19] | [20]
inactive: all other assays above

CCOc1cccc(N)c1
not listed: [7] | [19] | [20]
inactive: all other assays above

Cc1ccccc1C(N)=O
not listed: [7] | [17] | [19] | [20]
inactive: all other assays above

c1ccc2cnccc2c1
not listed: [7] | [15] | [16] | [19] | [20]
inactive: all other assays above

CC1=C(O)C(=O)C(C)O1 (configuration not stated)
not listed: [7] | [15] | [19] | [20]
inactive: all other assays above

CCCCCCCCCCOC(C)=O
not listed: [7] | [15] | [16] | [19] | [20]
inactive: all other assays above

CC(C)c1ccc(C=O)cc1
not listed: [7] | [15] | [16] | [19] | [20]
inactive: all other assays above

NCCOCCN
not listed: [7] | [15] | [16] | [19] | [20]
inactive: all other assays above

CSc1cnccn1
not listed: [7] | [17] | [19] | [20]
inactive: all other assays above

c1ccc(-c2nn[nH]n2)cc1
not listed: [7] | [12] | [16] | [19] | [20]
inactive: all other assays above

CCCCCCCCCCCCCCC(=O)NC(CO)CCCCCCCCCCCCCC (configuration not stated)
not listed: [7] | [16] | [19] | [20]
inactive: all other assays above

CCc1occc(=O)c1O
not listed: [7] | [12] | [15] | [16] | [19] | [20]
inactive: all other assays above

COC(=O)c1ccccc1C(=O)O
not listed: [7] | [14] | [16] | [19] | [20]
inactive: all other assays above

CC(=O)C1C(=O)C=C(C)OC1=O (configuration not stated)
not listed: [7] | [19] | [20]
inactive: all other assays above

CCCCOCCOC(=O)COc1ccc(Cl)cc1Cl
not listed: [7] | [19] | [20]
inactive: all other assays above

Cc1cc(C)c(C(=O)O)c(C)c1
not listed: [7] | [19] | [20]
inactive: all other assays above

C=CCCCC
not listed: [7] | [15] | [16] | [19] | [20]
inactive: all other assays above

CCN1CCCC1CN (configuration not stated)
not listed: [7] | [16] | [19] | [20]
inactive: all other assays above
